From PubChem BioAssay
Luciferase inh = Firefly luciferase inhibition profiling of diverse chemical library using quantitative high-throughput screening | Luciferin 4-monooxygenase (Photinus pyralis), P08659 | AID 1347043, 2019 | Potency, µM (doses to about 115 µM), most hits filed as inhibitors | purified P. pyralis luciferase, luminescence, biochemical | 2.5% of 76,000 active; note: nearly all actives have a fitted effect of over 65% in size
Target sequence (P08659 whole entry, looked up): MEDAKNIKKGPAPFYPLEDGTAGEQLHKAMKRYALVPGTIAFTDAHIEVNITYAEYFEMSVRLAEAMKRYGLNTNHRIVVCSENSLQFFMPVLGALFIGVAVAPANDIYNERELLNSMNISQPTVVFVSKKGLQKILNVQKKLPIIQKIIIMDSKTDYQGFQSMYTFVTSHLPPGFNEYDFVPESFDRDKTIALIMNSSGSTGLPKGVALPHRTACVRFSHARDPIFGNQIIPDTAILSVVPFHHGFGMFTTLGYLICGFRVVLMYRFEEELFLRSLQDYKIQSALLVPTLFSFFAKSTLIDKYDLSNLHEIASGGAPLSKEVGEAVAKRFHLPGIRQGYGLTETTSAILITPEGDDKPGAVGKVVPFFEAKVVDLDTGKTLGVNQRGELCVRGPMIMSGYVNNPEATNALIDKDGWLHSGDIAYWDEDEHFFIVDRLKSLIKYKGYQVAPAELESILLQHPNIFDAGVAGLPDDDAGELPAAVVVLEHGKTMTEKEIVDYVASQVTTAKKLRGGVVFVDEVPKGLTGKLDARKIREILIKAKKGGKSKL
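Purified 10nM P. pyralis luciferase with 10uM D-luciferin and 10uM ATP in 50mM Tris acetate pH 7.5, 10mM Mg acetate, 0.01% Tween-20, 0.05% BSA. qHTS titration; luminescence read by CCD imager.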
NPR1 antag = Natriuretic polypeptide receptor (hNpr1) antagonism - Primary qHTS | 1.6% of 76,000 active | HEK293 hNpr1 GloSensor cGMP, ANP-stimulated luminescence | AID 1347048, 2019 | Potency, µM (titrated, usually from 46.3 µM), without a hit: at the top dose activity change, negative = inhibition, usual class: inhibitors; calls by dose curve; note: nearly all actives have a fitted effect of over 60% in size
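Compound pre-incubated 30 min at room temperature on GloSensor-loaded HEK293 cells stably carrying hNpr1 and the pGS-40F cGMP biosensor. Stimulation uses hNppA at 0.1 nM final; luminescence is taken at baseline and 20 min post-agonist.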
3T3 cytotox = Cytotoxic Profiling in NIH 3T3 Cell Line of Diverse Libraries Using Quantitative High-Throughput Screening | NIH 3T3 viability, CellTiter-Glo ATP luminescence, 48-72 h | Potency, µM (titrated, usually from 96.7 µM), inactives show top-dose activity change, negative = cytotoxicity, hits mostly inhibitors | 4.3% of 94,000 active | AID 1345082, 2018; note: nearly all actives have a fitted effect of over 55% in size
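Cytotoxicity is measured as loss of cellular ATP: NIH 3T3 cells (400/well) are exposed to compound for 48 or 72 hr at 37 °C, then CellTiter-Glo luminescence is imaged after 10 min at room temperature.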
HEK cytotox = Cytotoxic Profiling in HEK 293 Cell Line of Diverse Libraries Using Quantitative High-Throughput Screening; Potency, µM (titrated, usually from 115 µM), without a hit: top-dose activity change, negative = cytotoxicity, actives largely listed as inhibitors; 6.6% of 94,000 active; HEK 293 viability, ATP luminescence (CellTiter-Glo), 48-72 h; note: nearly all actives have a fitted effect of over 60% in size
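HEK 293 seeded at 250 cells/well receive compound via pintool. After 48 or 72 hr at 37 degree Celsius, 5% CO2 and 95% humidity, CellTiter-Glo is dispensed and luminescence read following 10 min at room temperature.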
* marks the source's active call; other numbers are inactive results; i = inactive; ? = inconclusive; · = no result given; ! = not confirmed by another sample; [ ] = remark or other dose. Rows were chosen to be rich in hits. Some 11% of all compounds tested hit in one or more screens of this group. Unless noted, calls come from the whole dose curve; as a rule, active = well fitted curve in the direction sought with a large enough effect; inconclusive = small, poorly fitted or top-dose-only effect, or another doubt; inactive = no such curve, though single readings can be large; an effect the other way counts as inactive or inconclusive. % is set by controls: 0 for no effect and ±100 for the full control effect; potency is the fitted concentration of half-maximal effect.

SMILES | Luciferase inh | NPR1 antag | 3T3 cytotox | HEK cytotox
Cc1noc(C)c1CC(=O)NC1CCCc2c1[nH]c1ccccc21 (centres undefined) | i | -18% | 40µM* | ?
O=c1[nH]c(C2CCN(Cc3ccccc3C(F)(F)F)CC2)nn1Cc1ccccc1 | i | 13% | -18% | -14%
O=C(NCc1c[nH]c2ncccc12)c1cccnc1 | i | 1%[70.6 µM] | -21%[138 µM] | -8%[172 µM]
CC1(C(=O)NCC2CC2)CCCc2cnc(NCc3ccccc3)nc21 (centres undefined) | i | -24%[70.6 µM] | ? | ?
Cc1nn(-c2ccccc2)c2c1C(C(C)C)N(C1CCN(C(=O)c3ccc(Cl)cc3)CC1)C2=O (centres undefined) | · | · | ? | 25µM*
COc1cccc(-c2cccc(CN3CCCC3C(=O)N3CCCC(C)C3)c2)c1 (centres undefined) | · | · | ? | 50µM*
Cc1noc(C)c1Cc1ccc(C(=O)N2CCC(C)(c3noc(-c4ccccn4)n3)CC2)o1 | i | -30% | ? | 45µM*
COC1CN(c2cccc(F)c2)C12CCN(C(=O)NC(C)(C)C)CC2 (centres undefined) | i | -1% | -18% | ?
O=C1COCCN1C1CCN(Cc2cccc3ccccc23)CC1 | · | · | -6% | -13%
O=C(NC1CCN(c2ccc3nnc(-c4ccccc4)n3n2)C1)c1ccc(F)cc1 (centres undefined) | · | · | -3% | 5%
CN(Cc1ccccc1)Cc1nnc(C(=O)N2CCC[C@@H]2c2ccc(Br)cc2)n1Cc1ccccc1 | i | -20% | 18µM* | 32µM*
Cc1oc(-c2cccc(Cl)c2)nc1CN1CCOCC1 | i | 4% | -3% | -8%
O=C(NCCN1C(=O)C2(CCCCC2)C1c1ccccc1)C1CCC1 (centres undefined) | · | · | -5% | -4%
O=C(NCc1cccc(Cl)c1)c1cc(-c2cccs2)c2cccn2n1 | · | · | ? | 28µM*
CC1(C)[C@H]2CC[C@@H](CNC(=O)c3ccc(Cl)nc3)[C@@H]1C2 | i | -7%[70.6 µM] | 79µM* | ?
COc1ccc(-c2noc(-c3cccn3CC(=O)Nc3cc(C)c(Cl)cc3OC)n2)cc1F | i | -14% | -8% | 10%
Cc1csc(NC(=O)c2nc3c(o2)CCN(Cc2c(C)noc2C)CC3)n1 | 63µM* | -1%[70.6 µM] | 50µM* | -26%[172 µM]
Cc1ccc(-c2cccc(CN3CCCC3C(=O)NCC3CC3)c2)cc1Cl (centres undefined) | · | · | ? | 32µM*
Cc1ccc2nc(C3CCCN(Cc4cccs4)C3)[nH]c(=O)c2c1 (centres undefined) | · | · | -22% | ?
Cc1noc(-c2nc(-c3cccc(Br)c3)no2)n1 | ? | -15% | 0% | ?
O=C(NCc1cccc(Cl)c1)C1CCc2nnc(CN[S+](=O)([O-])c3ccccc3Cl)n21 (centres undefined) | · | · | -19% | i
COc1ccccc1-c1cccc(C(=O)N2CCN(C(=O)c3ccc(Cl)nc3)CC2)c1 | · | · | -25% | ?
COc1ccccc1-c1ccc(C(=O)N2CCC(NC(=O)Cc3ccc(F)cc3)CC2)cc1 | · | · | 45µM*! | ?
O=C(Nc1cccc(Cl)c1)C1CCc2sc(C(=O)N3CCCC3)cc2C1 (centres undefined) | i | ? | 28µM* | 40µM*
COc1cc(OC)cc(C(=O)N2CCC3(CC2)NC(=O)N(c2ccc(F)cc2)N3)c1 | i | -26% | 25µM* | 28µM*
Cc1nc(-c2ccc(Cl)cc2)n(Cc2ccccc2)c(=O)c1CCO | i | -2% | ? | 45µM*
CN(C)C1CCN(Cc2cc3cc4c(cc3nc2-c2ccc(Cl)cc2)OCO4)C1 (centres undefined) | 28µM* | -11% | ? | ?
